# Results taken from PubChem BioAssay AID1159580 (chemical genetic matrix, 2015).
# “And” between values parts separate entries of the source, which are not always exact repeats. Equal values may be shown once. The whole screen tested about 5,500 compounds, of which about 2,000 (36%) were called active. Not shown: some 18% with an inconclusive outcome. Some of the results follow. A number with no mark means an inactive call. Rule as the data show it: active = normalized growth mostly below about 0.91 (no sharp cut-off); inconclusive = no clear call, values can overlap the other calls; inactive = mostly above about 0.92.
# Assay: chemical genetic growth profiling, strain panel (AID 1159580);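 also: tested at 20 µM; growth read once vehicle control cultures reached saturation at 30 °C; 1 = growth at the plate median or of vehicle wells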
# Conditions: S. cerevisiae deletion strains, growth OD
smiles,measurement,setting,value
CO[C@@]12[C@@H]3NC3CN1C1=C(C(=O)C(N)=C(C)C1=O)[C@@H]2COC(N)=O (some centres not stated),normalized growth,"locus YAL013W, strain DEP1, stronger effect = lower value",0.997
same,normalized growth,"locus YAL021C, strain ccr4, stronger effect = lower value",0.98
same,normalized growth,"locus YAL026C, strain drs2, stronger effect = lower value",0.969
same,normalized growth,"locus YAL030W, strain snc1, stronger effect = lower value",0.989
same,normalized growth,"locus YBL061C, strain skt5, stronger effect = lower value",0.964
same,normalized growth,"locus YBR009C, strain hhf1, stronger effect = lower value",1
same,normalized growth,"locus YBR021W, strain FUR4, stronger effect = lower value",0.995
same,normalized growth,"locus YBR023C, strain chs3, stronger effect = lower value",0.962
same,normalized growth,"locus YBR171W, strain sec66, stronger effect = lower value",0.958
same,normalized growth,"locus YBR229C, strain ROT2, stronger effect = lower value",1
same,normalized growth,"locus YBR231C, strain swc5, stronger effect = lower value",0.954
same,normalized growth,"locus YBR279W, strain paf1, stronger effect = lower value",0.978
same,normalized growth,"locus YCL011C, strain gbp2, stronger effect = lower value",0.95
same,normalized growth,"locus YCL016C, strain dcc1, stronger effect = lower value",1.01
same,normalized growth,"locus YCL029C, strain bik1, stronger effect = lower value",0.971
same,normalized growth,"locus YCL061C, strain MRC1, stronger effect = lower value",0.919 (active)
same,normalized growth,"locus YCL069W, strain vba3, stronger effect = lower value",0.984
same,normalized growth,"locus YCR088W, strain abp1, stronger effect = lower value",0.971
same,normalized growth,"locus YDL005C, strain med2, stronger effect = lower value",0.972
same,normalized growth,"locus YDL035C, strain GPR1, stronger effect = lower value",1
same,normalized growth,"locus YDL040C, strain nat1, stronger effect = lower value",0.973
same,normalized growth,"locus YDL074C, strain BRE1, stronger effect = lower value",1.04
same,normalized growth,"locus YDL101C, strain DUN1, stronger effect = lower value",1.01
same,normalized growth,"locus YDL134C, strain PPH21, stronger effect = lower value",1.01
same,normalized growth,"locus YDL185W, strain tfp1, stronger effect = lower value",0.972
same,normalized growth,"locus YDL192W, strain arf1, stronger effect = lower value",0.974
same,normalized growth,"locus YDR001C, strain nth1, stronger effect = lower value",0.954
same,normalized growth,"locus YDR069C, strain doa4, stronger effect = lower value",0.926
same,normalized growth,"locus YDR101C, strain arx1, stronger effect = lower value",1
same,normalized growth,"locus YDR137W, strain rgp1, stronger effect = lower value",0.955
same,normalized growth,"locus YDR150W, strain NUM1, stronger effect = lower value",0.987
same,normalized growth,"locus YDR159W, strain sac3, stronger effect = lower value",0.998
same,normalized growth,"locus YDR162C, strain NBP2, stronger effect = lower value",1.05
same,normalized growth,"locus YDR195W, strain ref2",0.879
same,normalized growth,"locus YDR297W, strain sur2, stronger effect = lower value",0.966
same,normalized growth,"locus YDR318W, strain mcm21, stronger effect = lower value",0.977
same,normalized growth,"locus YDR334W, strain swr1, stronger effect = lower value",0.934
same,normalized growth,"locus YDR335W, strain msn5, stronger effect = lower value",0.963
same,normalized growth,"locus YDR388W, stronger effect = lower value",0.982
same,normalized growth,"locus YDR392W, strain spt3, stronger effect = lower value",1.06
same,normalized growth,"locus YDR502C, strain sam2, stronger effect = lower value",1.01
same,normalized growth,"locus YEL003W, strain gim4, stronger effect = lower value",0.973
same,normalized growth,"locus YEL037C, strain rad23, stronger effect = lower value",0.975
same,normalized growth,"locus YEL061C, strain CIN8 (second series), stronger effect = lower value",0.95
same,normalized growth,"locus YEL061C, strain CIN8, stronger effect = lower value",0.998
same,normalized growth,"locus YER015W, strain faa2, stronger effect = lower value",1
same,normalized growth,"locus YER016W, strain bim1, stronger effect = lower value",1.01
same,normalized growth,"locus YER110C, stronger effect = lower value",0.968
same,normalized growth,"locus YER111C, strain swi4, stronger effect = lower value",0.981
same,normalized growth,"locus YER155C, strain BEM2 (second series), stronger effect = lower value",0.962
same,normalized growth,"locus YER155C, strain BEM2, stronger effect = lower value",0.993
same,normalized growth,"locus YER167W, strain BCK2, stronger effect = lower value",0.994
same,normalized growth,"locus YFR010W, strain ubp6, stronger effect = lower value",0.927
same,normalized growth,"locus YGL078C, strain dbp3, stronger effect = lower value",0.996
same,normalized growth,"locus YGL086W, strain mad1, stronger effect = lower value",0.963
same,normalized growth,"locus YGL167C, strain pmr1, stronger effect = lower value",0.94
same,normalized growth,"locus YGL173C, strain kem1, stronger effect = lower value",0.981
same,normalized growth,"locus YGL227W, strain vid30, stronger effect = lower value",0.974
same,normalized growth,"locus YGL240W, strain doc1, stronger effect = lower value",0.966
same,normalized growth,"locus YGL248W, strain PDE1, stronger effect = lower value",1
same,normalized growth,"locus YGL253W, strain hxk2, stronger effect = lower value",0.988
same,normalized growth,"locus YGR078C, strain PAC10, stronger effect = lower value",1.04
same,normalized growth,"locus YGR135W, strain pre9, stronger effect = lower value",1.02
same,normalized growth,"locus YGR229C, strain SMI1, stronger effect = lower value",1.02
same,normalized growth,"locus YGR252W, strain gcn5, stronger effect = lower value",0.943
same,normalized growth,"locus YHR013C, strain ard1, stronger effect = lower value",0.985
same,normalized growth,"locus YHR027C, strain rpn1, stronger effect = lower value",0.978
same,normalized growth,"locus YHR030C, strain SLT2, stronger effect = lower value",0.993 and 0.988
same,normalized growth,"locus YHR079C, strain IRE1 (second series), stronger effect = lower value",0.994
same,normalized growth,"locus YHR079C, strain IRE1, stronger effect = lower value",0.957
same,normalized growth,"locus YHR094C, strain hxt1, stronger effect = lower value",0.975
same,normalized growth,"locus YHR129C, strain ARP1, stronger effect = lower value",1
same,normalized growth,"locus YHR142W, strain chs7, stronger effect = lower value",0.987
same,normalized growth,"locus YHR200W, strain rpn10, stronger effect = lower value",0.971
same,normalized growth,"locus YIL066C, strain RNR3, stronger effect = lower value",0.998
same,normalized growth,"locus YIL073C, strain SPO22, stronger effect = lower value",0.914
same,normalized growth,"locus YIL125W, strain kgd1, stronger effect = lower value",0.996
same,normalized growth,"locus YIR030C, strain dcg1, stronger effect = lower value",0.991
same,normalized growth,"locus YJL092W, strain hpr5, stronger effect = lower value",0.936
same,normalized growth,"locus YJL095W, strain BCK1 (second series), stronger effect = lower value",0.967
same,normalized growth,"locus YJL095W, strain BCK1, stronger effect = lower value",1.04 and 0.999
same,normalized growth,"locus YJL115W, strain asf1, stronger effect = lower value",0.968
same,normalized growth,"locus YJL129C, strain trk1, stronger effect = lower value",0.96
same,normalized growth,"locus YJL134W, strain LCB3, stronger effect = lower value",1
same,normalized growth,"locus YJL154C, strain vps35, stronger effect = lower value",0.958
same,normalized growth,"locus YJL164C, strain tpk1, stronger effect = lower value",1.01
same,normalized growth,"locus YJL166W, strain qcr8, stronger effect = lower value",0.932
same,normalized growth,"locus YJL168C, strain set2, stronger effect = lower value",0.983
same,normalized growth,"locus YJL187C, strain SWE1 (second series), stronger effect = lower value",1.01
same,normalized growth,"locus YJL187C, strain SWE1, stronger effect = lower value",0.98
same,normalized growth,"locus YJR043C, strain POL32, stronger effect = lower value",0.98
same,normalized growth,"locus YJR066W, strain TOR1, stronger effect = lower value",0.941
